Consider 40 molecules from PubChem BioAssay (NCI).

Structures are written as SMILES. The panel holds about 83,000 compounds, 20% with a hit somewhere; the sample as a whole holds those more often.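 Growth was measured after 48 h exposure to one concentration of compound in 96-well plates. Values under 10 count as active.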 A number with no mark means an inactive call. Calls of active or inactive are those of the source.

In one assay the test system is OVCAR-3 ovarian. Put plainly: NCI-60 one-dose screen, 48 h (100 = growth as untreated, 0 = no growth, -100 = all killed). Particulars: 10 µM unless noted.
As for `COc1ccc(C(=O)N2c3ccccc3Sc3ccccc32)c(OC)c1`, the growth was -28% (active).
Consider `Cc1c(-c2ccc(O)cc2)n(Cc2ccc(OCCN3CCCCCC3)cc2)c2ccc(O)cc12`, for which the growth was 85.1%.
Regarding `Cc1ccc(Nn2c(SCC(=O)Nc3nc(-c4ccccc4)cs3)nc(C)c2C)cc1`, the growth is 78.5%.
Take `CC(C)c1ccc(C(=O)Nc2nc3ccc(O)c(CN(C)C)c3s2)cc1`: the growth was 91.3%.

In a further assay the test system is HS 578T breast. Described as above. As to conditions: 10 µM unless noted.
Turning to `O=C(Nc1nc2ccc(C(=O)N3CCN(/C=C/c4ccccc4)CC3)cc2s1)c1ccc(NCCc2ccccc2)c([N+](=O)[O-])c1`, the growth is 69%.
Turning to `COC12C=C/C(=C(/C(=O)OCc3ccncc3)C(=O)CCCCCCCCC3(OC)C=C/C(=C(/C(=O)OCc4ccncc4)C(=O)CCCCCCCC1)O3)O2`, the growth was 34.6%.
Take `Cc1ccc2c(n1)C(=O)C(Br)=C(C1CCCC1)C2=O`: the growth was 93.1%.
As to `C#COc1cccc(Nc2c(C#N)cnc3ncc(NC(=O)CCl)cc23)c1`, the growth was 66.8% [6.25 µM].
On the same count and under the same terms, for `COc1cc(-c2csc(NC(=O)c3ccc(N4CCOCC4)c(C(F)(F)F)c3)n2)cc(OC)c1OC` the value was 60%; for `CC/C=C\C[C@H](O)C/C=C1/C(=O)C=C[C@@H]1C/C=C\CCCC(=O)N(C)C`, 16.4%; for `Oc1c(I)cc(I)cc1CNCCN(Cc1ccccn1)Cc1ccccn1`, -11.3% (active).
Same read-out and setting: then `CC1=C([Se]CC(OC(=O)CC[Se]c2ccccc2)C(=O)NC(C)(C)C)C(=O)c2ccccc2C1=O` (centres undefined), with -19.1% (active); and `Cc1cn(-c2cc(NC(=O)c3cncc(C#Cc4cnc(N)c5ncccc45)c3)cc(C(F)(F)F)c2)cn1`, with 60.1%.
Take `CC(C)c1ccc(-n2c(=S)[nH]c3sc4cc(O)ccc4c3c2=O)cc1`: the growth is 92.4%.
As to `COc1ccccc1CNc1c2ccccc2nc2ccccc12`, the growth was 62%.
Still for that read-out and setting: then `COC(=O)c1nc(-c2ccccc2)oc1S(=O)(=O)Cc1ccccc1`, with 110%; and `O=C1/C(=C/c2ccccc2Br)COc2ccc(O)cc21`, with 70.5%.
Take `C/C(Cc1ccc(Cl)cc1)=C(\c1ccc(O)cc1)c1ccc(Cl)cc1`: the growth is 99.6%.
On the same count and under the same terms, then `COC12C=C/C(=C(/C(=O)OCc3ccncn3)C(=O)CCCCCCCCC3(OC)C=C/C(=C(/C(=O)OCc4ccncn4)C(=O)CCCCCCCC1)O3)O2`, with 38%.
With `CCc1ccccc1-n1c(-c2ccc(OC)cc2)cc(-c2ccc(OC)cc2)c(C#N)c1=O`, the growth was 17.9%.
Still for that read-out and setting: for `COCCn1cc(-c2csc(-c3cn(C)c4ccc(Br)cc34)n2)c2cccnc21` the value was 63%.
Consider `C=CCc1c(O)c(C(=O)/C=C/c2ccccc2)c(OC)c2ccoc12`, for which the growth is 66.1%.
Take `COc1cc(-c2nc3sccn3c2-c2ccnc(NCCNS(=O)(=O)c3ccccc3)n2)ccc1F`: the growth was 69.6%.
Same read-out and setting: for `O=c1c2cnn(-c3ccccc3)c2n2c(CN3CCOCC3)nnc2n1-c1ccccc1` the value was 107%; for `O=C1C(Cl)=C(Nc2ccc(S(=O)(=O)N3CCOCC3)cc2)C(=O)c2ccccc21`, 79.2%; for `O=C(COc1ccc(-c2nc3cc(Cl)c(Cl)cc3[nH]2)cc1)N=Nc1c(O)[nH]c2ccc(Cl)cc12`, 67.5%.
Regarding `CC1CCc2c(C(=O)Nc3ncc(Cc4cccc([N+](=O)[O-])c4)s3)csc2C1` (centres undefined), the growth was 19.1%.
`CC(C)(Sc1cc(C(C)(C)C)c(O)c(C(C)(C)C)c1)Sc1cc(C(C)(C)C)c(OC(=O)CCCC(=O)O)c(C(C)(C)C)c1`: the growth is 80.1%.
The same measure, in the same setting: for `CCSc1oc(-c2ccccc2)nc1[P+](c1ccccc1)(c1ccccc1)c1ccccc1` the value was 18.4%; for `C#CCOC(=O)/C=C/c1cn(-c2ccccc2)nc1-c1ccc(OC)cc1`, 76.9%; for `Cc1ccc(CNc2ccc3nc(CCC4CCCCC4)[nH]c3c2)cc1`, 55.7%.
Same read-out and setting: then `CCn1c(SCC(=O)N/N=C(\C)c2ccc(Cl)cc2)nc2c1c(=O)n(C)c(=O)n2C`, with 94.4%.
Still for that read-out and setting: for `COc1ccc(\C=N/N=C(N)/C(N)=N\N=C/c2ccc(OC)cc2)cc1` the value was 87.3%; for `c1cc2c(ccc3[nH]c(-c4ccc5[nH]ncc5c4)c4c(c32)CCCC4)n1`, 75.7%.
`Cc1ccc2c(Cn3cc(CSc4nc5ccccc5o4)nn3)cc(=O)oc2c1`: the growth was 107%.
The same measure, in the same setting: then `C=C(C)[C@@H]1CCC[C@]2(COS(=O)(=O)c3ccc(C)cc3)CC[C@]3(C)[C@@H](CC[C@@H]4[C@@]5(C)CCCNC(C)(C)[C@@H]5CC[C@]43C)[C@@H]12`, with 61.4%; and `COC(=O)c1c(C)c2n(c1C)C(=O)C(c1ccccc1)=C2`, with 103%.
For `COc1cc2cc(NCc3cccc(Cl)c3)nc(C)c2cc1OC`, the growth was 76.3%.
Same read-out and setting: for `CCN(CC)Cc1cc(C=C2C(=O)NC(=S)NC2=O)cc(OC)c1O` the value was 103%; for `Cc1cc(=O)oc2cc(OCc3nn4c(Nc5nc6ccccc6s5)c(-c5ccccc5)nc4s3)ccc12`, 78.1%.
On to `COc1ccc(C(=O)N2c3ccccc3Sc3ccccc32)c(OC)c1`, for which the growth was 14.7%.
As to `Cc1c(-c2ccc(O)cc2)n(Cc2ccc(OCCN3CCCCCC3)cc2)c2ccc(O)cc12`, the growth is 68.4%.
The same measure, in the same setting: then `Cc1ccc(Nn2c(SCC(=O)Nc3nc(-c4ccccc4)cs3)nc(C)c2C)cc1`, with 106%; and `CC(C)c1ccc(C(=O)Nc2nc3ccc(O)c(CN(C)C)c3s2)cc1`, with 86.8%.
